Laboratory results from PubChem BioAssay (NCATS).
Records with an inconclusive call do not appear. The source made the active and inactive calls. The call rests on the fitted dose curve; in most records, active means well fitted curve in the direction sought with a large enough effect; inconclusive means small, poorly fitted or top-dose-only effect, or another doubt; inactive means no such curve, though single readings can be large; an effect the other way counts as inactive or inconclusive.

Tests used:
[1] = SW1088 Cancer Cell Toxicity qHTS against the NCATS CANVASS Library (AID 1347350); further: nearly all actives have a fitted effect of over 75% in size
Outline: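 Per well, 1000 cells; exposure 72 h with compound at 11 final concentrations; readout CellTiter-Glo luminescence.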

[2] = HPAF-II 12hr Apoptosis Induction qHTS against the NCATS CANVASS Library (AID 1347358)
Outline: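 Caspase-3/7 activation by DEVD-substrate luminescence (Caspase-Glo 3/7, 15 min, room temperature) after a 12-hour compound exposure in 11 concentrations, of HPAF-II pancreatic cells seeded at 500/well in DMEM with 10% FBS.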

[3] = SDT Cancer Cell Toxicity qHTS against the NCATS CANVASS Library (AID 1347365); further: nearly all actives have a fitted effect of over 60% in size; further: potency means the concentration at half of the fitted maximal effect
Outline: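 Cytotoxicity taken from CellTiterGlo ATP luminescence after 72 hr at 37C, 5% CO2. Canine glioma line SDT, 500 cells/well, treated at 11 concentrations; bortezomib dose series as control.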

[4] = KB-3-1 Cancer Cell Toxicity qHTS against the NCATS CANVASS Library (AID 1347366); further: nearly all actives have a fitted effect of over 75% in size
Outline: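 CellTiter-Glo luminescence measured viability after 72 h at 37C. KB-3-1 cells were seeded at 500 per well in DMEM/10% FBS.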

[5] = qHTS for ATAD5 Antagonist screened against the NCATS CANVASS Library (AID 1347370); further: nearly all actives have a fitted effect of over 65% in size; further: potency means the concentration at half of the fitted maximal effect
Outline: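 Compounds (11-point) co-dosed with 10 µM 5-FUrd for 16 h at 37 °C onto HEK293T-ATAD5 luciferase reporter cells. Viability measured by CellTiter-Fluor fluorescence, then ATAD5 reporter signal by luminescence.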

[6] = biological target: Nuclear receptor subfamily 1 group I member 3 (Homo sapiens) (UniProt Q14994); test: qHTS for Constitutive Androstane Receptor (CAR) Antagonist screened against the NCATS CANVASS Library (AID 1347372); further: potency means the concentration at half of the fitted maximal effect
Sequence of Nuclear receptor subfamily 1 group I member 3 (Homo sapiens) (Q14994 whole entry, looked up): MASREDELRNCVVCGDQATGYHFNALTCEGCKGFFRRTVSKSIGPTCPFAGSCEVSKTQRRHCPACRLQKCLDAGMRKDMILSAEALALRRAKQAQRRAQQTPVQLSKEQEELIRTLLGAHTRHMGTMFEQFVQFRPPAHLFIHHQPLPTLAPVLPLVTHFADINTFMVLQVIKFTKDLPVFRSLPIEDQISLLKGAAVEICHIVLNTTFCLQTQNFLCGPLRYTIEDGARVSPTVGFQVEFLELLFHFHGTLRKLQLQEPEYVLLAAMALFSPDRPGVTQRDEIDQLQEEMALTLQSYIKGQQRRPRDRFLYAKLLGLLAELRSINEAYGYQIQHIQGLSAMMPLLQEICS
Outline: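 Antagonist mode: compound added alongside 50 nM CITCO to HepG2-hCAR-CYP2B6 reporter cells, 24hr at 37C. Viability by CellTiter-Fluor fluorescence, then CAR-driven luciferase by ONE-Glo luminescence.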

[7] = biological target: Nuclear receptor subfamily 1 group I member 3 (Homo sapiens) (UniProt Q14994); test: qHTS for Constitutive Androstane Receptor (CAR) Agonist screened against the NCATS CANVASS Library (AID 1347373);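 further: every well also contained 1.5 µM PK11195 alongside the test compound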
Outline: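 Agonist mode with 1.5uM PK11195 present: compounds for 24hr on HepG2-hCAR-CYP2B6 cells. CellTiter-Fluor fluorescence (ex 405, em 540 nm) gives viability; ONE-Glo luminescence reports CAR activation.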

[8] = qHTS for Hypoxia signaling pathway (HIF-1) antagonists against the NCATS CANVASS Library (AID 1347374); further: nearly all actives have a fitted effect of over 60% in size; further: potency means the concentration at half of the fitted maximal effect
Outline: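 Antagonism scored as loss of CoCl2-driven (60 uM stock added) HRE beta-lactamase signal, read by CCF4 FRET at 460/530 nm. Compounds were tested in an 11-point series on ME-180 reporter cells for 17 hrs at 37C, with parallel CellTiter-Glo cytotoxicity.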

[9] = 10-beta competent E. coli microbial cell viability qHTS against the NCATS CANVASS Library (AID 1347376); further: series mostly up to about 46 µM
Outline: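 Read-out: BacTiter-Glo ATP luminescence, taken 20 min after reagent addition. Beforehand, 10-beta competent E. coli at 0.2 OD had been incubated overnight at 37C with compounds at 11 concentrations.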

[10] = qHTS for H2AX Agonists against the NCATS CANVASS Library (AID 1347378); further: potency means the concentration at half of the fitted maximal effect
Outline: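 Phospho-H2AX (S139) in CHO-K1 lysates measured by HTRF, reported as 665/615 nm emission ratio after 24 hr antibody incubation at room temperature. Cells were first treated with a compound series for 3 hr at 37C (0.76% DMSO final).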

[11] = Cytotoxicity qHTS for assessment of Hepg2 cells membrane integrity screened against the NCATS CANVASS Library (AID 1347387)
Outline: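 Membrane damage quantified as fluorescent LDH-release signal (ex 560, em 590 nm) in HepG2 cells treated 5 hr at 37C. qHTS format, 11 concentrations spanning 0.59 nM - 46 uM final, cells plated at 2000 per well the night before.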

[12] = qHTS for Activators of p53 Stress Response Pathway screened against the NCATS CANVASS Library (AID 1347388)
Outline: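 Beta-lactamase reporter driven by p53 response elements in HCT-116 cells, read as the 460 nm/530 nm emission ratio after CCF4 loading, following 16 h of exposure to an 11-point series. Cell viability was measured in the same wells by CellTiter-Glo luminescence.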

[13] = qHTS assay for small molecule disruptors of mitochondrial membrane potential screened against the NCATS CANVASS Library (AID 1347389); further: nearly all actives have a fitted effect of over 60% in size; further: potency means the concentration at half of the fitted maximal effect
Outline: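 Mitochondrial membrane potential in HepG2: 1 h compound treatment (11-point concentration series), 30 min m-MPI dye at 37C, then dual fluorescence of J-aggregates (ex 540/em 590) and monomers (ex 490/em 535); lower red/green ratio indicates depolarization.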

[14] = Secretion counterscreen for inhibitors of the SERCaMP assay screened against the NCATS CANVASS Library (AID 1347390);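 further: light from luciferase secreted into medium read as a measure of general secretion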; further: potency means the concentration at half of the fitted maximal effect
Outline: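 Counterscreen for secretory-pathway interference: after 4 h attachment, SH-SY5Y-GLuc cells were exposed 20 hours to compounds (final 0.001 - 77 uM), then coelenterazine added and GLuc luminescence recorded; Brefeldin A served as control.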

[15] = qHTS for activators of dead-cell proteases activity screened against the NCATS CANVASS Library (AID 1347392);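 further: luminescence from protease leaking out of membrane-damaged cells cleaving impermeant substrate; rising signal means more cytotoxicity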
Outline: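 Luminescent dead-cell protease readout (AAF-aminoluciferin, 15 min, room temperature) after 5 h compound treatment of HepG2 cells (2000/well, pre-attached 18 h). Eleven concentrations.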

[16] = qHTS for inhibitors of ER calcium dysfunction: SERCaMP assay screened against the NCATS CANVASS Library (AID 1347393); further: nearly all actives have a fitted effect of over 40% in size; further: potency means the concentration at half of the fitted maximal effect
Outline: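 Thapsigargin-induced ER calcium depletion drives GLuc-SERCaMP secretion from SH-SY5Y cells; compounds given 16 h beforehand were scored by lowered coelenterazine luminescence after 4 h challenge.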

[17] = Viability qHTS for inhibitors of the SERCaMP assay screened against the NCATS CANVASS Library (AID 1347400); further: nearly all actives have a fitted effect of over 70% in size; further: potency means the concentration at half of the fitted maximal effect
Outline: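 CellTiter-Glo luminescence measured cytotoxicity after 48 h at 37C of compound treatment (11-point series). Cells were SH-SY5Y-GLuc SERCaMP MJH297 derivatives, seeded at 1000 per well 4 h beforehand.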

[18] = Redox Reaction Profiling qHTS: Assay Interference Panel against the NCATS CANVASS Library (AID 1347401)
Outline: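 Redox-cycling liability assessed as DTT-driven conversion of resazurin (5 uM, with 200 uM DTT, HEPES pH 7.3) to fluorescent resorufin. Fluorescence at 525/598 nm measured initially and after 15 min dark incubation.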

[19] = HEK-293 Cancer Cell Toxicity qHTS against the NCATS CANVASS Library (AID 1347355); further: nearly all actives have a fitted effect of over 65% in size; further: potency means the concentration at half of the fitted maximal effect
Outline: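 Toxicity was measured as CellTiter-Glo luminescence after 72 h exposure to an 11-point compound series. Compound was added to 1000 cells/well 4 h after seeding.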

[20] = G06 Cancer Cell Toxicity qHTS against the NCATS CANVASS Library (AID 1347368); further: nearly all actives have a fitted effect of over 60% in size; further: potency means the concentration at half of the fitted maximal effect
Outline: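 Viability measured by CellTiterGlo ATP luminescence after 72 hr at 37C, 5% CO2. Canine G06 glioma cells plated at 500/well. Compounds tested as 11-point qHTS titrations.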

Measured: Potency

O=C(O)CC1OC(=O)c2c(O)cccc21 (stereo not drawn)
active: [3] 0.0132 µM
not listed: [19] | [20]
inactive: all other assays above

CO[C@@H]1[C@H](O)[C@@H](C)O[C@@H](OC[C@H]2/C=C/C=C/C(=O)C(C)C[C@H](C)C(O[C@@H]3O[C@H](C)CC4(OC(=O)O[C@@H]4C)C3O)[C@@H](C)/C=C/C(=O)OC2C)[C@@H]1OC (stereo partly drawn)
active: [16] 15.3 µM
not listed: [5] | [19] | [20]
inactive: all other assays above

O=c1cc(-c2ccc(O)cc2)oc2c([C@@H]3OC(CO)[C@H](O)[C@@H](O)[C@H]3O)c(O)cc(O)c12 (stereo partly drawn)
not listed: [14]
inactive: all other assays above

COc1ccc([C@@H]2c3cc(OC)c(OC)cc3C(=O)C(C)C2C)cc1OC (stereo partly drawn)
active: [5] 20.9 µM | [16] 38.4 µM
not listed: [17]
inactive: all other assays above

C[C@H]1C[C@@H]([C@@H]2CC[C@]34O[C@H](CC[C@@]35C[C@H](C)C(=O)O5)CN24)OC1=O
not listed: [14]
inactive: all other assays above

C=C1C[C@@]23C=CC(=O)[C@@](C)(CCC(=O)Nc4c(O)ccc(C(=O)O)c4O)C2C[C@@H]1CC3O (stereo partly drawn)
inactive: all assays above

C[C@@]12CCC[C@@](C)(C(=O)O)[C@H]1CC[C@]13C[C@H]4C[C@H](O[C@@]4(C)C1)[C@H]32
inactive: all assays above

CC1(C)C=Cc2c(ccc3c2OC[C@@H](c2ccc(O)cc2O)C3)O1
active: [13] 14.8 µM | [16] 30.5 µM
not listed: [1] | [7] | [8]
inactive: all other assays above

CC[C@@H]1C[C@@]2(CC)OC(=O)[C@@]3(CC)OC(=O)[C@@H]1[C@@H]23
inactive: all assays above

C=C1C(=O)O[C@H]2[C@H]1CC/C(CO)=C\CC[C@@]1(C)O[C@@H]21
active: [19] 5.9 µM | [3] 13.2 µM | [20] 11.8 µM | [5] 20.9 µM | [6] 20.9 µM | [8] 4.72 µM | [10] 21.7 µM | [14] 34.3 µM | [16] 4.31 µM | [17] 34 µM
inactive: [2] | [7] | [9] | [18]
